Data taken from PubChem BioAssay.

What follows are compounds tested on Wnt5a (protein binding on small-molecule microarray) (assay: small molecules binding Wnt5a protein – biophysical, small-molecule microarray, 635/667 nm fluorescence, primary screen (AID 1142;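 further: fluorescence read at 667 nm with signal to noise per printed feature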)). Conditions: 635 nm fluorescence, higher = more signal.

| Structure (SMILES) | composite z-score |
| --- | --- |
| COCCCNC(=O)[C@@H]1c2ccccc2C(=O)N(C2Cc3ccccc3C2)[C@H]1c1ccc(CO)cc1 | -0.0499 |
| COc1ccc([Si](C)(C)[C@H]2[C@H](CCO)O[C@@]3(C(=O)N(Cc4ccccc4)c4ccc(N5CCOC5=O)cc43)[C@@H]2C)cc1 | 0.0771 |
| C[C@@]12COC[C@]13C=C(Br)[C@H](C2)[C@@]1(CO1)C3=O | -0.329 |
| Nc1cc(Br)ccc1C(=O)O | 0.0415 |
| COC(=O)[C@@]1(Cc2ccccc2)[C@H]2c3cc(C(=O)N(C)C)n(CCn4cc([N+](=O)[O-])nc4C)c3C[C@H]2CN1C(=O)c1ccccc1 | 0.192 |
| C=C(/C(=C/C[C@@H](OC(C)=O)c1ccc(CO)o1)c1cc(C(=O)OC)ccc1OC)C(C)C | 0.201 |
| CC(C)C(=C=CC[C@H](O)c1cccc(OCCO)c1)CCO | 0.299 |
| C=CCN1C(=O)[C@]2(O[C@H](CCO)[C@@H]([Si](C)(C)c3ccc(OC)cc3)[C@@H]2C)c2cc(NC(=O)c3ccc(OC)cc3)ccc21 | 0.211 |
| CC(=O)NCCCC[C@@H]1NC(=O)[C@@H]2C[C@H](C(=O)NCCCCCCN)[C@H](c3cccc(OCCO)c3)N2C1=O | -0.147 |
| CN(C)CCCCNC(=O)[C@H]1C[C@H]2C(=O)N[C@@H](CCCC[N+](C)(C)C)C(=O)N2[C@H]1c1ccc(O)cc1 | 0.0044 |
| CC(C)N1CC=CC23O[C@@H]4/C=C\CCCOC(=O)C4[C@H]2C(=O)N(CCCCCCO)[C@@H]3C1=O (stereo not given in full) | -0.0379 |
| O=C(CS)NCCCCCCNC(=O)[C@@H]1C[C@@H]2C(=O)NCC(=O)N2[C@@H]1c1ccc(O)cc1 | -0.101 |
| COc1ccc([Si](C)(C)[C@H]2[C@H](CCO)O[C@@]3(C(=O)N(Cc4ccccc4)c4ccc(N5C(=O)c6ccccc6Oc6ccccc65)cc43)[C@@H]2C)cc1 | 0.147 |
| NC(=O)[C@H]1[C@@H]2C(=O)O[C@@H](c3ccccc3)[C@@H](c3ccccc3)N2[C@@H](c2ccc(O)cc2)[C@]12C(=O)Nc1ccccc12 | -0.355 |
| [N-]=[N+]=NCc1ccccc1[C@@H]1OC(c2ccc(OCCCO)cc2)=N[C@]1(Cc1ccccc1)C(=O)NCCN1CCOCC1 | 0.629 |
| O=C1C2C=CC(C(O)c3ccc4c(c3)OCO4)N(Nc3ccccc3)C2C(=O)N1c1ccccc1 (stereo not given) | 0.096 |
| O=C(CS)NCCCCCNC(=O)[C@@H]1C[C@@H]2C(=O)N[C@@H](Cc3ccccc3)C(=O)N2[C@@H]1c1cccc(OCCO)c1 | 0.409 |
| NCCCCCNC(=O)[C@@H]1C[C@@H]2C(=O)N3CCC[C@H]3C(=O)N2[C@@H]1c1ccc(O)cc1 | 0.446 |

| Structure (SMILES) | composite z-score |
| --- | --- |
| COc1cc(NN2C(C(O)c3ccccc3)C=CC3C(=O)N(C)C(=O)C32)cc(OC)c1OC (stereo not given) | 0.107 |
| CC=CC(O)C1C=CC2C(=O)NC(=O)C2N1Nc1ccccn1 (stereo not given) | -0.11 |
| COCCOC(=O)N1C(=O)[C@@]2(c3ccccc31)[C@H](c1ccccc1OCCO)N1[C@H](c3ccccc3)[C@H](c3ccccc3)OC(=O)[C@H]1[C@@H]2C(N)=O | 0.408 |
| COc1cc(NN2C(C(O)c3ccc(I)cc3)C=CC3C(=O)N(c4ccccc4)C(=O)C32)cc(OC)c1OC (stereo not given) | 0.378 |
| [N-]=[N+]=NCc1ccccc1[C@@H]1OC(c2ccc(OCCCO)cc2)=N[C@]1(Cc1ccccc1N=[N+]=[N-])C(=O)NCCN1CCOCC1 | 0.959 |
| C=C(/C(=C/C[C@H](OC(=O)c1ccncc1)c1ccccc1OCCO)c1cnc2ccccc2c1)C(C)C | 0.733 |
| C=CCNC(=O)[C@@H]1[C@H]2C(=O)O[C@H](c3ccccc3)[C@H](c3ccccc3)N2[C@H](c2ccc(OCCO)cc2)[C@@]12C(=O)N(C(=O)OCCOC)c1ccc(C#CCCO)cc12 | 0.85 |
| C=C[C@H](C)[C@H](OC(=O)Nc1ccc(OC)cc1)c1ccc(OCCO)cc1 | -0.423 |
| COc1ccc(C#Cc2ccc3c(c2)[C@]2(C(=O)N3)[C@H](C(=O)N3CCCCCCC3)[C@H]3C(=O)O[C@H](c4ccccc4)[C@H](c4ccccc4)N3[C@@H]2c2ccc(O)cc2)cc1 | 0.696 |
| NCCCCCNC(=O)[C@H]1C[C@H]2C(=O)N[C@@H](Cc3ccccc3)C(=O)N2[C@H]1c1ccc(O)cc1 | 0.234 |
| CC(C)c1ccc(NN2C(C(O)Cc3ccccc3)C=CC3C(=O)N(c4ccccc4)C(=O)C32)cc1 (stereo not given) | 0.204 |
| Cc1ccc(S[C@]2(C(=O)NCc3ccccc3)CC(=O)N(Cc3cc(C(F)(F)F)cc(C(F)(F)F)c3)[C@@H]2c2ccc(CO)cc2I)cc1 | -0.309 |
| COCCCNC(=O)[C@@]1(c2ccc([N+](=O)[O-])cc2)CC(=O)N(C(C)C)[C@@H]1c1ccc(CO)cc1 | 0.0039 |
| CN1C(=O)C2C=CC(C(O)c3ccc(I)cc3)N(Nc3ccccc3)C2C1=O (stereo not given) | 0.377 |
| CCOC(=O)C1=C[C@@H](c2ccccc2)N(S(=O)(=O)c2ccc(C)cc2)[C@H]1c1ccccc1 | 0.202 |
| CC1CC/C=C\[C@H]2OC34C=CCN(C(C)(C)C)C(=O)[C@H]3N(C(CO)C(C)C)C(=O)[C@@H]4C2C(=O)O1 (stereo not given in full) | 0.0295 |
| COC(=O)[C@@]1(Cc2ccc(F)cc2)[C@H]2c3cc(C(=O)N4CCCC4)n(CC4CC4)c3C[C@H]2CN1C(=O)c1ccccc1 | 0.0479 |
